For 10 molecules, Potency and max activation results are on record in PubChem BioAssay (Tox21).

The structures appear in SMILES notation. Unmarked numbers belong to inactive results. Records with an inconclusive call do not appear. Activity calls are given as the source filed them. Calls come from the whole dose curve; as a rule, active = well fitted curve in the direction sought with a large enough effect in the repeat runs; inconclusive = weak or mixed curves; inactive = no such curve, though single readings can be large; an effect the other way counts as inactive or inconclusive.

Assay [1] is described as follows: Human pregnane X receptor (PXR) small molecule agonists, qHTS cell viability counter screen (AID 1346977). Note: nearly all actives have a fitted effect of over 50% in size. In short, it runs like this: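 Measures live-cell protease fluorescence (CellTiter-Fluor) in PXR-Luc HepG2 cells treated 24hr with compounds at 37C. Cells had 5hr to attach before pin transfer of DMSO solutions.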
A short description of assay [2]: Caspase-3/7 induction in HepG2 cells by small molecules, qHTS assay (AID 1346978). Note: nearly all actives have a fitted effect of over 15% in size. The method in brief:
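Wild-type HepG2 cells (2,000/well) were settled 5 h at 37 C, 5% CO2, then exposed to compounds in DMSO for 17 h. Caspase-3/7 activity was read by luminescence 30 min after adding Caspase-Glo 3/7 reagent at room temperature.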
On the technique in general: Quantitative high-throughput screening tests each substance at several concentrations.

The nature of assay [3]: Caspase-3/7 induction in CHO-K1 cells by small molecules, qHTS cell viability counter screen (AID 1346979). Note: nearly all actives have a fitted effect of over 35% in size. In short, it runs like this: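 In the same wells as the caspase read, viability of compound-treated wild-type CHO-K1 cells was assessed using CellTiter-Fluor, added after 16hr at 37C and measured by fluorescence following 1hr further incubation.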
Assay [4] is described as follows: Caspase-3/7 induction in CHO-K1 cells by small molecules, qHTS assay (AID 1346980). Note: nearly all actives have a fitted effect of over 15% in size. The method in brief: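 Wild-type cells were seeded at 1,500 per well and settled 5 hr at 37 C, 5% CO2, then exposed to DMSO-dissolved compounds for 17 hr. Caspase-Glo 3/7 reagent was added, and luminescence was read after 30min at room temperature.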
In assay [5] the target is Nuclear receptor subfamily 1 group I member 2 (Homo sapiens) (UniProt O75469). Briefly: Human pregnane X receptor (PXR) small molecule agonists, qHTS assay (AID 1346982). Note: nearly all actives have a fitted effect of over 35% in size. Note: potency is the fitted concentration of half-maximal effect. The method in brief:
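Agonist mode: luminescence from ONE-Glo after 24 h compound exposure at 37C in HepG2 cells carrying hPXR-responsive CYP3A4 luciferase, plated in charcoal-stripped serum medium 5 h beforehand.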

In assay [6] the target is Cytochrome P450 2D6 (Homo sapiens) (UniProt P10635). Briefly: Cytochrome P450 Family 2 Subfamily D Member 6 (CYP2D6) small molecule antagonists: luciferase reporter qHTS assay (AID 1671196). Note: nearly all actives have a fitted effect of over 50% in size. Note: potency is the fitted concentration of half-maximal effect. In short, it runs like this: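 CYP2D6 activity was followed as luminescence from its luciferin product after a 1 h NADPH-driven reaction at room temperature. Enzyme-substrate mix and compound were pre-incubated for 10 min, and the signal was read 20 min after adding detection reagent.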
A general note: A reporter such as luciferase makes a cellular process visible.

For assay [7], the target named is Cytochrome P450 2C19 (Homo sapiens) (UniProt P33261). Briefly: Cytochrome P450 Family 2 Subfamily C Member 19 (CYP2C19) small molecule antagonists: luciferase reporter qHTS assay (AID 1671197). Note: nearly all actives have a fitted effect of over 65% in size. Note: potency is the fitted concentration of half-maximal effect. In short, it runs like this: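 P450-Glo CYP2C19 screening system; proluciferin substrate; DMSO compound stocks; 10 min RT preincubation; NADPH regeneration, 1 h at 37C; luciferin detection reagent, 20 min RT; luminescence as RLU.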

Assay [8] addresses Cytochrome P450 2C9 (Homo sapiens) (UniProt P11712). Nature of the assay: Cytochrome P450 Family 2 Subfamily C Member 9 (CYP2C9) small molecule antagonists: luciferase reporter qHTS assay (AID 1671198). Note: series mostly up to about 120 µM; nearly all actives have a fitted effect of over 50% in size. In short, it runs like this: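 CYP2C9 activity was measured with a P450-Glo proluciferin substrate. Enzyme–substrate mix was held with compound for 10 min at room temperature, then NADPH regeneration solution was added for 1 h at 37C. Luciferin product was read as luminescence.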

Assay [9] concerns the target Cytochrome P450 1A2 (Homo sapiens) (UniProt P05177). Nature of the assay: Cytochrome P450 Family 1 Subfamily A Member 2 (CYP1A2) small molecule antagonists: luciferase reporter qHTS assay (AID 1671199). Note: nearly all actives have a fitted effect of over 50% in size. Note: potency is the fitted concentration of half-maximal effect. The method in brief: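 Luminescence from luciferin formed by CYP1A2 from a proluciferin substrate, read 20 min after detection reagent. Compound was pre-incubated 10 min with enzyme-substrate, and reaction started with NADPH regeneration solution for 1 h at room temperature; furafylline control.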

Assay [10] concerns the target Voltage-gated inwardly rectifying potassium channel KCNH2 (Homo sapiens) (UniProt Q12809). Briefly: Human Ether-a-go-go-Related Gene (hERG) channel small molecule antagonists: fluorescence cell-based qHTS assay (AID 1671200). In short, it runs like this:
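Quantitative HTS in hERG-U2OS cells: thallium entry through the channel reports activity, read as continuous 480/540 nm fluorescence over 2 min after stimulus addition.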
On the technique in general: hERG is a cardiac potassium channel; its block is linked to QT prolongation.

For assay [11], the target named is Cytochrome P450 3A4 (Homo sapiens) (UniProt P08684). Nature of the assay: Cytochrome P450 Family 3 Subfamily A Member 4 (CYP3A4) small molecule antagonists: luciferase reporter qHTS assay (AID 1671201). Note: nearly all actives have a fitted effect of over 50% in size. Note: potency is the fitted concentration of half-maximal effect. The method in brief:
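Inhibition of CYP3A4 is measured as loss of light: the enzyme converts a proluciferin substrate to luciferin, detected luminescently. Reaction ran 1 h at room temperature with NADPH regeneration after a 10 min compound preincubation.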

Assay [12] addresses Nuclear receptor subfamily 1 group I member 2 (Rattus norvegicus) (UniProt Q9R1A7). Nature of the assay: Rat pregnane X receptor (rPXR) activation by small molecules, qHTS assay (AID 1346983). Note: nearly all actives have a fitted effect of over 20% in size. The conditions noted are these: rPXR luciferase reporter cells, One-Glo luminescence, 24 h; max activation: stronger effect = higher value. In short, it runs like this:
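Cell-based rPXR luciferase reporter assay, 2,000 cells per well, rested 5hr at 37 C before compound addition in DMSO, then 24 hr at 37 C. One-Glo reagent was added and luminescence read after 30 min at room temperature.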

Assay [13] concerns the target Nuclear receptor subfamily 1 group I member 2 (Homo sapiens) (UniProt O75469). Briefly: CYP3A4 induction through human pregnane X receptor (PXR) by small molecules, qHTS assay (AID 1346984). Note: nearly all actives have a fitted effect of over 40% in size. The method in brief:
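Read-out is luminescence after One-Glo addition, following a 3 hr, 37C incubation with Luciferin-IPA CYP3A4 substrate (3uM final). Before that, compounds were on DPX-2 cells (HepG2 co-transfected with PXR element plus CYP3A4-promoter luciferase) for 24 hr at 37C.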

Assay [14] has the same target. Nature of the assay: Human pregnane X receptor (PXR) activation by small molecules, qHTS assay (AID 1346985). Note: nearly all actives have a fitted effect of over 40% in size. In short, it runs like this:
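DPX-2 cells (HepG2 co-transfected with a PXR response element and a CYP3A4-promoter luciferase construct) were seeded at 2,000 per well, rested 5 hr at 37C, then exposed to DMSO-dissolved compounds for 24 hr. Activation was read as luciferase luminescence.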

Assay [15] can be described thus: Caspase-3/7 induction in HepG2 cells by small molecules, qHTS cell viability counter screen (AID 1346981). Note: series mostly up to about 92 µM; nearly all actives have a fitted effect of over 30% in size. In short, it runs like this:
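CellTiter-Fluor fluorescence measured viability in the same wells used for Caspase-Glo 3/7. HepG2 (wild type) at 2,000 cells/well were pre-incubated 5 hr, dosed, and given reagent at 16 hr, with 1 hr further at 37C.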
% is set by controls: 0 for no effect and ±100 for the full control effect.

Sequence of Cytochrome P450 2D6 (Homo sapiens) (P10635 whole entry, looked up): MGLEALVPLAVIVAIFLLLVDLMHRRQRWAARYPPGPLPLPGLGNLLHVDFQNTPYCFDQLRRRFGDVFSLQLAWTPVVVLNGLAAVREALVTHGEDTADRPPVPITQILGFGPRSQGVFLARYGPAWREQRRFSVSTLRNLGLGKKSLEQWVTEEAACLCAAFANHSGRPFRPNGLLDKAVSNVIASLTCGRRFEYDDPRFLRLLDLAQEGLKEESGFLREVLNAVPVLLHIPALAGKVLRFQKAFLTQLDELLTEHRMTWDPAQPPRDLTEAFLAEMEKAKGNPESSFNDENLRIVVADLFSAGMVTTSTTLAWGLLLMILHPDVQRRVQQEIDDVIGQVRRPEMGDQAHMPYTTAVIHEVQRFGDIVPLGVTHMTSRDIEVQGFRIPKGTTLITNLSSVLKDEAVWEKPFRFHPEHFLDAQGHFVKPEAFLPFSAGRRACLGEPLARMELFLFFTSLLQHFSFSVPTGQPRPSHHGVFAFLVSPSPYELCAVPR
Sequence of Cytochrome P450 2C9 (Homo sapiens) (P11712 whole entry, looked up): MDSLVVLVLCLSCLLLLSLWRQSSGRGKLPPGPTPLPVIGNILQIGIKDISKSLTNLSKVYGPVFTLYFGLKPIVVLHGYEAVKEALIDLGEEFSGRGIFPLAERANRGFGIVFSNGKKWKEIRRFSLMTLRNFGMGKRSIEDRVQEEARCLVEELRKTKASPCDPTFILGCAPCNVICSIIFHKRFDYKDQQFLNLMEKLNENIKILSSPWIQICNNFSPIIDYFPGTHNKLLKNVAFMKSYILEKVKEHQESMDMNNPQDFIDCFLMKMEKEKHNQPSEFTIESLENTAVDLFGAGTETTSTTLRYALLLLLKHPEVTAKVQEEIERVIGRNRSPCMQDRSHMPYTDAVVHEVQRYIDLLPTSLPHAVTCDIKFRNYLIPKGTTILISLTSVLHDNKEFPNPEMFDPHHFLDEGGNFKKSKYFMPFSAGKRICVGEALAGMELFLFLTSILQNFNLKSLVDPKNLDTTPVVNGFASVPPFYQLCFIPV
Sequence of Cytochrome P450 2C19 (Homo sapiens) (P33261 whole entry, looked up): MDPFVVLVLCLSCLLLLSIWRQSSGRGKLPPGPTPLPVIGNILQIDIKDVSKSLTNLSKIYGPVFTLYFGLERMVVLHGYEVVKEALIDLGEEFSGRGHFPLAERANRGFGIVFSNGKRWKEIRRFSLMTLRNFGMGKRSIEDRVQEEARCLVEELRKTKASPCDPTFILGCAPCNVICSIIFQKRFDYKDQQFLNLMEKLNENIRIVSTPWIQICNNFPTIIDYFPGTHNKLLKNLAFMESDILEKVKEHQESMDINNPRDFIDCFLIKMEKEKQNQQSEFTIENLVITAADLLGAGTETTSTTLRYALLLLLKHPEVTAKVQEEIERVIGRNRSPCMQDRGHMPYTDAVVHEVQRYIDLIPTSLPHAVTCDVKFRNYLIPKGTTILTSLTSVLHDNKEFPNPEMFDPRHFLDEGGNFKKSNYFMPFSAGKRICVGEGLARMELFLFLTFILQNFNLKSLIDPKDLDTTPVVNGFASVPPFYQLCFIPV
Sequence of Nuclear receptor subfamily 1 group I member 2 (Homo sapiens) (O75469 whole entry, looked up): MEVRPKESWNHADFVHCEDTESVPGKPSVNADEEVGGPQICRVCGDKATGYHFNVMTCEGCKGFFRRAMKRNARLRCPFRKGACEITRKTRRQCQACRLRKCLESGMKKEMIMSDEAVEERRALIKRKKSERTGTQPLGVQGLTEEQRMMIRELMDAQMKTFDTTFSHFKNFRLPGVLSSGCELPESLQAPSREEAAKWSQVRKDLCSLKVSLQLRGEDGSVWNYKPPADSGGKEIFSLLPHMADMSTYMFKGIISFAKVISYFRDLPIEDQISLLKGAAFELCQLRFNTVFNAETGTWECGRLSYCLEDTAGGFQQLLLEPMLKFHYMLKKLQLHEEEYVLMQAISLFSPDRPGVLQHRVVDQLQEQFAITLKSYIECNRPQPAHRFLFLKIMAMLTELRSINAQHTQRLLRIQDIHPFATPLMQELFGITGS
Sequence of Cytochrome P450 1A2 (Homo sapiens) (P05177 whole entry, looked up): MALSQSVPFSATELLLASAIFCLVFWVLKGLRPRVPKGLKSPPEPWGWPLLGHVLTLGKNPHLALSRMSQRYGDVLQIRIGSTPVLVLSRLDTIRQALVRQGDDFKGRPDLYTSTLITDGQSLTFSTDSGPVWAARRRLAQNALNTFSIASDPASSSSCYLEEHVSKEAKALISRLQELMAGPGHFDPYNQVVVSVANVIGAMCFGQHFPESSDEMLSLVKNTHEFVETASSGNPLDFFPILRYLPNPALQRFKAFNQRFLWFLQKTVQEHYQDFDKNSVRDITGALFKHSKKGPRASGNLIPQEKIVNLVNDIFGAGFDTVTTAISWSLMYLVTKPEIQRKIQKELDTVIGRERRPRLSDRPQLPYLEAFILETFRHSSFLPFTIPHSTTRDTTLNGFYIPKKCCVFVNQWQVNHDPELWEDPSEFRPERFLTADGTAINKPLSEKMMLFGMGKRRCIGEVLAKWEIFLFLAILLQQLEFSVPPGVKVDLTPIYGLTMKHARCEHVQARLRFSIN
Sequence of Cytochrome P450 3A4 (Homo sapiens) (P08684 whole entry, looked up): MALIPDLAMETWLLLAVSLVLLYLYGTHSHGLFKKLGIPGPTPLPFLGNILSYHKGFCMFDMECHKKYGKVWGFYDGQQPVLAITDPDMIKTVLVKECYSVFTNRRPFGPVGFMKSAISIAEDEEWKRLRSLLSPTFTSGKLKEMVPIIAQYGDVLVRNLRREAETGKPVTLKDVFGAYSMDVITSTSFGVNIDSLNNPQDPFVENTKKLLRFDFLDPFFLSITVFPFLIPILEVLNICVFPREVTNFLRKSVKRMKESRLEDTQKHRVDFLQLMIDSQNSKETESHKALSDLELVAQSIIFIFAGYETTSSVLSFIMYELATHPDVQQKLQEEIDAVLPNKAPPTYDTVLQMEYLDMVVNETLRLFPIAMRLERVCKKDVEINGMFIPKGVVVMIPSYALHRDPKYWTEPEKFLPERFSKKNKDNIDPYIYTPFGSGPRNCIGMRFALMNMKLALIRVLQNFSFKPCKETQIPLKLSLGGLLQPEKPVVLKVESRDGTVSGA
Sequence of Voltage-gated inwardly rectifying potassium channel KCNH2 (Homo sapiens) (Q12809 whole entry, looked up): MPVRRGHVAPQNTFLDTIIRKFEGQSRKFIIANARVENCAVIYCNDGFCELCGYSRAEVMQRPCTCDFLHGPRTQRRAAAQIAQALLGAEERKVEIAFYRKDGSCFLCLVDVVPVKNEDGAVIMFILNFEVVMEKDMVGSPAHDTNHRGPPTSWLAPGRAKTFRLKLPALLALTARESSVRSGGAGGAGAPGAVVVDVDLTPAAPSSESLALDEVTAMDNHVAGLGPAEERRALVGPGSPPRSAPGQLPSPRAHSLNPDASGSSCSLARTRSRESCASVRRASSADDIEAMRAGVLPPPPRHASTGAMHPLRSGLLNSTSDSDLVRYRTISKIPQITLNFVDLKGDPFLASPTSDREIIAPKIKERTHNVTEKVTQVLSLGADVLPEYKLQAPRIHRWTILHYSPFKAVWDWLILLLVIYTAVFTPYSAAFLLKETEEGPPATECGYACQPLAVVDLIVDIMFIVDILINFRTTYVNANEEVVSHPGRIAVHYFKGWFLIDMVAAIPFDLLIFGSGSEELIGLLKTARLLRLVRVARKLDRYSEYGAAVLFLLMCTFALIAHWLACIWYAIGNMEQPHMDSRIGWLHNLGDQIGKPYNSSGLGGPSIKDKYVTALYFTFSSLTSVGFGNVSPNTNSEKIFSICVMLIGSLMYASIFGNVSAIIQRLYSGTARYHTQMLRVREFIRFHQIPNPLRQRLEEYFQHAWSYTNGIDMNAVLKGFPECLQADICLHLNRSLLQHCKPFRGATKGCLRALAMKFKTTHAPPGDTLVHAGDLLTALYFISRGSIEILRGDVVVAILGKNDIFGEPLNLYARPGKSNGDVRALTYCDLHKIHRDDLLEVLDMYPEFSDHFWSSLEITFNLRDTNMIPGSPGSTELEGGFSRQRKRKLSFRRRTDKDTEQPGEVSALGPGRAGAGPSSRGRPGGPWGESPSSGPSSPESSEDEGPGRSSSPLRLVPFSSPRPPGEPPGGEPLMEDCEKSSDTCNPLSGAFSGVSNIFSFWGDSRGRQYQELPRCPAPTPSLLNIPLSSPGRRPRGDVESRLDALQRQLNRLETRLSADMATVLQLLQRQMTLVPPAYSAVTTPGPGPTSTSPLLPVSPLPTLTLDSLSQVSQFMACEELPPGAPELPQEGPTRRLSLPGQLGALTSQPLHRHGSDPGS
Sequence of Nuclear receptor subfamily 1 group I member 2 (Rattus norvegicus) (Q9R1A7 whole entry, looked up): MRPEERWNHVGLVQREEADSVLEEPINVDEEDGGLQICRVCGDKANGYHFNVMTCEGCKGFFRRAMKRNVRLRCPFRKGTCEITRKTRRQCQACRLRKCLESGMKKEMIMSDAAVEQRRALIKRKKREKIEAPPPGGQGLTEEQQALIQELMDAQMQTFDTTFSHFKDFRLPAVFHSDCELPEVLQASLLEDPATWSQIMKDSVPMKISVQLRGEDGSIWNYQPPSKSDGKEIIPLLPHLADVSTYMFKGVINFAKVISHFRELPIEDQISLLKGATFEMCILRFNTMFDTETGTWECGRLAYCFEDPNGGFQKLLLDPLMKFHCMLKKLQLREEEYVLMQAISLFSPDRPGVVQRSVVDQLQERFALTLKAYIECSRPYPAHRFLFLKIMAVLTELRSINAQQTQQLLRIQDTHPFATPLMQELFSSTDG

`CC(CO)CO`: the Potency result in [1], in assay [2], in assay [3], in assay [4], in [5] and in [6] was “inactive” each time. Moreover, the Potency result in [7], in assay [8], in [9], in assay [10] and in assay [11] was “inactive” throughout.

Turning to `COc1cc(C(=O)NCCCCCC(=O)O)cc(OC)c1OC`, the Potency entry in assay [1], in assay [2], in assay [3], in assay [4], in assay [5] and in [13] was “inactive” each time. For the same molecule, the Potency entry in assay [14], in [6], in assay [7], in [8], in assay [9] and in assay [10] was “inactive” throughout. Besides, in assay [11], the Potency result was “inactive”. The max activation in assay [12] was -0.807%.

Regarding `Cc1ccc(C(C)(C)O)cc1`, the Potency result in [1], in assay [2], in assay [3], in assay [4], in assay [5] and in [6] was “inactive” each time. In addition, the Potency entry in assay [7], in assay [8] and in assay [11] was “inactive” in each case.

Turning to `CC(C)=CC(=O)C=C(C)C`, the Potency entry in assay [1], in assay [2], in [3], in assay [4], in assay [5] and in assay [6] was “inactive” in each case. The Potency result in assay [8], in assay [10] and in assay [11] was “inactive” throughout. Moreover, the Potency was 39.7 µM (active) in [7] and 28.1 µM (active) in [9].

On to `CCCCCCCCCI`, for which the Potency entry in assay [1], in assay [2], in assay [3], in [4], in assay [5] and in assay [9] was “inactive” each time. Besides, the Potency entry in assay [11] was “inactive”.

As to `CCC1NC(=O)c2cc(S(N)(=O)=O)c(Cl)cc2N1` (centres undefined), the Potency entry in [1], in [2], in assay [3], in [4], in assay [15] and in [10] was “inactive” throughout.

As for `CCC(=O)C1CC(C(C)C)CC=C1C` (centres undefined), the Potency result in assay [1], in assay [2], in assay [3] and in assay [4] was “inactive” each time. In addition, the Potency in assay [5] was 30.6 µM (active); in [7], 35.6 µM (active); in assay [9], 63.3 µM (active); in [11], 39.9 µM (active).

Regarding `CO[C@]1(NC(=O)CSC(F)F)C(=O)N2C(C(=O)O)=C(CSc3nnnn3CCO)CO[C@H]21`, the Potency result in [1], in assay [2], in assay [3], in assay [4], in [15] and in [7] was “inactive” in each case. Moreover, the Potency result in assay [8], in [9], in assay [10] and in assay [11] was “inactive” in each case.

Consider `CC[N+](CC)(CCNC(=O)C(=O)NCC[N+](CC)(CC)Cc1ccccc1Cl)Cc1ccccc1Cl`, for which the Potency result in [1], in assay [2], in assay [3], in assay [4], in assay [5] and in [13] was “inactive” throughout. Moreover, the Potency entry in assay [14], in assay [7], in [8], in assay [10] and in [11] was “inactive” in each case. Also, the max activation in assay [12] is -3.21%. The Potency in assay [6] is 15.5 µM (active).

Turning to `CCC(=O)OC`, the Potency result in assay [1], in assay [2], in assay [3], in assay [4], in [5] and in [6] was “inactive” in each case. Also, the Potency result in [7], in [8], in [9] and in assay [11] was “inactive” throughout.
